Unmarked numbers belong to inactive results. For some of these results: Results with a measured potency or affinity are listed apart. The source made the active and inactive calls. Unless noted, the rule behind the calls is not given here.

A short description of assay [1]: antimalarial activity against Dd2 strain (AID 2302;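 active = growth inhibition above 50% at the single 2 µM test dose, taken to imply half-maximal potency below 2 µM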;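 note: 0% = DMSO untreated growth and 100% = chloroquine plus artemisinin killed control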). The note with it: P. falciparum Dd2 in RBCs, LDH growth readout, 72 h; at 2 µM; stronger effect = higher value.
Assay [2] can be described thus: human hepatoma cell viability loss – ATP luminescence, cytotoxicity control for P. falciparum antimalarial project, primary screen (AID 2303;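 active = inhibition above 50%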;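 note: 0% = DMSO wells and 100% = digitonin-killed cells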). As to conditions: HepG2 viability, 24-48 h, at 10 µM, stronger effect = higher value.
The target in assay [3] is L-lactate dehydrogenase (Plasmodium falciparum (isolate CDC / Honduras)) (UniProt Q27743). Briefly: PfLDH activity inhibition – cell lysate, 3D7 strain, counter-screen for P. falciparum growth inhibition project (AID 2304).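 Note: 0% = vehicle and 100% = reference inhibitor.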 The note with it: P. falciparum 3D7 crude extract, LDH APAD/NBT absorbance; at 2 µM; stronger effect = higher value.
A short description of assay [4]: inhibition of 3D7 malaria parasite growth – strain 3D7 (AID 2306).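 Note: 0% = DMSO wells and 100% = chloroquine plus artemisinin control wells.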 The note with it: P. falciparum 3D7 erythrocytic growth, LDH absorbance, 72 h; at 2 µM; stronger effect = higher value.
Assay [5] has as its target Calcium-dependent protein kinase 1 (Plasmodium falciparum (isolate 3D7)) (UniProt P62344). Briefly: PfCDPK1 kinase inhibitors, biochemical, TCAMS library (AID 1159585; cut-off not given, nearly all actives have IC50 up to about 0.98 µM;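 note: inhibitors leave more ATP so luminescence rises with inhibition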). As to conditions: recombinant PfCDPK1, Kinase-Glo ATP depletion luminescence.
Assay [6] concerns the target Plasmodium falciparum protein kinase 6 (PK6, PF3D7_1337100) (UniProt Q8IDW1). Nature of the assay: PfPK6 kinase inhibitors, biochemical, TCAMS library (AID 1159586). As to conditions: recombinant PfPK6, Kinase-Glo ATP depletion luminescence.
In assay [7] the target is Protein kinase 7 (PK7), Plasmodium falciparum 3D7 (PF3D7_0213400) (UniProt Q7YTF7). Nature of the assay: inhibition of Plasmodium PK7 catalytic activity – biochemical, TCAMS antimalarial set, Kinase-Glo luminescence (AID 1159587). As to conditions: recombinant PfPK7, Kinase-Glo ATP depletion luminescence.
Assay [8] addresses Calcium-dependent protein kinase 4 (Plasmodium falciparum (isolate 3D7)) (UniProt Q8IBS5). Briefly: PfCDPK4 kinase inhibitors, biochemical, TCAMS library (AID 1159588; cut-off not given, nearly all actives have IC50 up to about 0.91 µM). As to conditions: recombinant PfCDPK4, Kinase-Glo ATP depletion luminescence.

Sequence of L-lactate dehydrogenase (Plasmodium falciparum (isolate CDC / Honduras)) (Q27743 whole entry, looked up): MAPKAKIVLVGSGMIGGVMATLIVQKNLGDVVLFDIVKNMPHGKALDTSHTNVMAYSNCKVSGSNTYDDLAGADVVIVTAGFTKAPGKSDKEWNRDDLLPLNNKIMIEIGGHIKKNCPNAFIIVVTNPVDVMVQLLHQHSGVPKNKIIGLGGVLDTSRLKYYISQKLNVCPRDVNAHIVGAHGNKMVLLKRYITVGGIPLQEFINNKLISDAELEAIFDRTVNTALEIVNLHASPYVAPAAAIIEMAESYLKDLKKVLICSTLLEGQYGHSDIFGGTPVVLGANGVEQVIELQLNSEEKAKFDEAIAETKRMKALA
Sequence of Plasmodium falciparum protein kinase 6 (PK6, PF3D7_1337100) (Q8IDW1 1-305): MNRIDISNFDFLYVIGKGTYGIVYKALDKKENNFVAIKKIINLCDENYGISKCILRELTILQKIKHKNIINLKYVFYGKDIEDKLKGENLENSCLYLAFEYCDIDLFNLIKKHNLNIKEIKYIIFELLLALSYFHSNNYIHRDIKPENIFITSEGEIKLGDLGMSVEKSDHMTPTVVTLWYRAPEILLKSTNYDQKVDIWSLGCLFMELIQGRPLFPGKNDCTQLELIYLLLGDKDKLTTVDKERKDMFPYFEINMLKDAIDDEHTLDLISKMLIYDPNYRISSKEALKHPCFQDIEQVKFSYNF
Sequence of Calcium-dependent protein kinase 4 (Plasmodium falciparum (isolate 3D7)) (Q8IBS5 whole entry, looked up): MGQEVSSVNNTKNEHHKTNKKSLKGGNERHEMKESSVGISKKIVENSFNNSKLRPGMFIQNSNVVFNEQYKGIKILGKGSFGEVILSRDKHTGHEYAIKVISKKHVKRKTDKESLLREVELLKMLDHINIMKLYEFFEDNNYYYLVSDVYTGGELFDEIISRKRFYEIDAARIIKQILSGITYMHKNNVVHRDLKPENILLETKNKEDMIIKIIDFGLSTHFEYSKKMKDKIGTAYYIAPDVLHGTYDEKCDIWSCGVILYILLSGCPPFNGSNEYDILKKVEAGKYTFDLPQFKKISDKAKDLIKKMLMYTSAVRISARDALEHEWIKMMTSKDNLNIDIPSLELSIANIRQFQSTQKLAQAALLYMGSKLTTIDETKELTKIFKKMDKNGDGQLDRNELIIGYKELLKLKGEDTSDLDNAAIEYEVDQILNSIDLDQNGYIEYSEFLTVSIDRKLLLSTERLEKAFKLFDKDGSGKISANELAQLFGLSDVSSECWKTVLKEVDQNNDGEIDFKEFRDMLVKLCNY
Sequence of Protein kinase 7 (PK7), Plasmodium falciparum 3D7 (PF3D7_0213400) (Q7YTF7 1-343): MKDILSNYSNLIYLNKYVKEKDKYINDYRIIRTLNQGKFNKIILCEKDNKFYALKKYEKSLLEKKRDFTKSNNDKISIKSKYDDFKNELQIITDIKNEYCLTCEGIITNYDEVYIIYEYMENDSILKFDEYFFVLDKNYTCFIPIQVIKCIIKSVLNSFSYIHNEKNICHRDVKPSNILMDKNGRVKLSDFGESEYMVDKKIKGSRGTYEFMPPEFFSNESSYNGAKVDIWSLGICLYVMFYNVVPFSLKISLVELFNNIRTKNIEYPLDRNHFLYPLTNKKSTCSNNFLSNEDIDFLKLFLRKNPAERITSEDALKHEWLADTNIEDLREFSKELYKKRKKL
Sequence of Calcium-dependent protein kinase 1 (Plasmodium falciparum (isolate 3D7)) (P62344 whole entry, looked up): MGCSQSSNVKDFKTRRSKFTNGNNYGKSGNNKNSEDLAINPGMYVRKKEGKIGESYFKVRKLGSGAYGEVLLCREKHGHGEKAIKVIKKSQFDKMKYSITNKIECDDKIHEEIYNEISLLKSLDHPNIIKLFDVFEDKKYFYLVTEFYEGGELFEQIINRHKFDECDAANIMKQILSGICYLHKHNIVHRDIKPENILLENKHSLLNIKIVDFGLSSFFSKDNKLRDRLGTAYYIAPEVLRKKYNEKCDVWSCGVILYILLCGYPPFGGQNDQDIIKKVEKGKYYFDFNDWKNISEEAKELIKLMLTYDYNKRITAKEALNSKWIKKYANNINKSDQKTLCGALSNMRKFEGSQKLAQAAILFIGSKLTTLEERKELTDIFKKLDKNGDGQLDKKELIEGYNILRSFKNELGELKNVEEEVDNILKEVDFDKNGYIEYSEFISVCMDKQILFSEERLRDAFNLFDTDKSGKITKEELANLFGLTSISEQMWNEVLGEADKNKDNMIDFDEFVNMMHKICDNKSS

As to `CC(C)CN1CCC(COc2ccc3ncn(-c4cc(O[C@H](C)c5ccccc5C(F)(F)F)c(C(N)=O)s4)c3c2)CC1`, the growth inhibition in assay [1] was 86% (active); in assay [4] it was 97% (active). The results for the inhibition in assay [2] and in assay [3] were 46% and 7%, respectively. Further, the outcome in assay [5], in assay [6], in assay [7] and in assay [8] was inactive.

As to `CCN(CC)c1ccc(C(=O)Cn2ccc(=N)cc2)cc1`, the values for the growth inhibition in assay [1] and in assay [4] were 64% (active) and 84% (active), respectively. In addition, the inhibition is 92% (active) in assay [2] and 3% in assay [3]. For the same compound, the outcome in assay [5], in assay [6], in assay [7] and in assay [8] was inactive.

In the case of `O=C(Nc1ccccc1Cl)c1cc2ccccc2cc1O`, the growth inhibition in assay [1] was 72% (active); in assay [4], 94% (active). The inhibition in assay [2] is 2%; in assay [3], -4%. For the same compound, the outcome in assay [5], in assay [6], in assay [7] and in assay [8] was inactive.

`CC(=O)Nc1cc(C(=O)Nc2ccc(C3=NCCN3)cc2)ccc1C(=O)Nc1ccc(C2=NCCN2)cc1`: the growth inhibition in assay [1] is 92% (active); in assay [4], 96% (active). Further, the inhibition in assay [2] is 12%; in assay [3], -3%. Further, the result in assay [5], in assay [6], in assay [7] and in assay [8] was inactive.

For the compound `Cc1cccc2[nH]c(-c3cccc(-c4cccc(NC(=O)N[C@@H]5C[C@H]5c5ccccc5)c4)c3)nc12`, the growth inhibition was 28% in assay [1] and 98% (active) in assay [4]. Also, the inhibition was -4% in assay [2] and -1% in assay [3]. Further, the outcome in assay [5], in assay [6], in assay [7] and in assay [8] was inactive.

On to `c1ccc2[nH]c(-c3ccc(-c4ccc(CN5CCN(CCN6CCOCC6)CC5)cc4)cc3)nc2c1`, for which the figures for the growth inhibition in assay [1] and in assay [4] were 99% (active) and 98% (active), respectively. Also, the inhibition in assay [2] is 43%; in assay [3], -1%. In addition, the outcome in assay [5], in assay [6], in assay [7] and in assay [8] was inactive.

Consider `CCOC(=O)c1c[nH]c2c(ccc3ccccc32)c1=O`, for which the growth inhibition in assay [1] and in assay [4] was 96% (active) throughout. Moreover, the inhibition in assay [2] is -5%; in assay [3] it was 3%. In addition, the result in assay [5], in assay [6], in assay [7] and in assay [8] was inactive.

For the compound `COc1ccc(NC(=O)Nc2ccc(C)c(-c3ccc(C(=O)NCCN4CCCC4)cc3)c2)cc1`, the results for the growth inhibition in assay [1] and in assay [4] were 1% and 95% (active), respectively. Besides, the values for the inhibition in assay [2] and in assay [3] were 18% and 3%, respectively. For the same compound, the outcome in assay [5], in assay [6], in assay [7] and in assay [8] was inactive.

On to `CC(NC(=O)c1ccc(O)c(-c2ccc(Cl)c(Cl)c2)c1)C(=O)NCCN1CCOCC1` (stereo not given), for which the growth inhibition in assay [1] was 7%; in assay [4], 87% (active). Moreover, the values for the inhibition in assay [2] and in assay [3] were 2% and -3%, respectively. Further, the outcome in assay [5], in assay [6], in assay [7] and in assay [8] was inactive.

As for `FC(F)(F)c1cc(CNCCCNc2nc3ccncc3[nH]2)ccc1Cl`, the growth inhibition in assay [1] is 15%; in assay [4] it was 99% (active). The inhibition is 11% in assay [2] and 2% in assay [3]. Further, the outcome in assay [5], in assay [6], in assay [7] and in assay [8] was inactive.

`COc1ccc(Cc2nc(N=C(N)Nc3ccccc3)ccc2OC)cc1`: the growth inhibition was 68% (active) in assay [1] and 93% (active) in assay [4]. The inhibition in assay [2] was 40%; in assay [3] it was 2%. Also, the result in assay [5], in assay [6], in assay [7] and in assay [8] was inactive.

On to `Cn1nccc1C(=O)NCCNCc1cccc(-c2ccc(-c3nc4ccc(C(F)(F)F)cc4[nH]3)s2)c1`, for which the growth inhibition in assay [1] was 99% (active); in assay [4], 100% (active). Besides, the inhibition in assay [2] was 36%; in assay [3], -6%. The outcome in assay [5], in assay [6], in assay [7] and in assay [8] was inactive.

On to `CCCC(=O)Nc1ccc(OCCCN(Cc2ccccc2F)c2ccc(C#N)c(C(F)(F)F)c2)cc1`, for which the growth inhibition was 93% (active) in assay [1] and 89% (active) in assay [4]. Moreover, the inhibition in assay [2] was 7%; in assay [3], 1%. Also, the outcome in assay [5], in assay [6], in assay [7] and in assay [8] was inactive.

For the compound `Oc1ccc(CCNc2nc(NCc3ccccc3-c3ccc(C(F)(F)F)cc3)nc(NC3CCNCC3)n2)cc1`, the figures for the growth inhibition in assay [1] and in assay [4] were 2% and 97% (active), respectively. The inhibition in assay [2] was 12%; in assay [3], 4%. The outcome in assay [5], in assay [6], in assay [7] and in assay [8] was inactive.

As to `COc1ccc2nc(C)cc(Nc3ccc(Oc4ccc(Cl)c5ccccc45)c(Cl)c3)c2c1`, the growth inhibition in assay [1] and in assay [4] was 100% (active) each time. Also, the inhibition in assay [2] is 83% (active); in assay [3], -2%. In addition, the outcome in assay [5], in assay [6], in assay [7] and in assay [8] was inactive.

Turning to `CN1CCCc2ccc(NC(=O)Nc3ccc(-c4ccccc4)cc3)cc2C1`, the growth inhibition in assay [1] was 47%; in assay [4] it was 97% (active). For the same compound, the results for the inhibition in assay [2] and in assay [3] were 23% and 0%, respectively. The result in assay [5], in assay [6], in assay [7] and in assay [8] was inactive.

Regarding `O=c1cc(NCCCNCc2[nH]c3cc(Cl)cc(Cl)c3c2Cn2cccn2)[nH]c2ccccc12`, the growth inhibition was 2% in assay [1] and 86% (active) in assay [4]. In addition, the inhibition in assay [2] was 5%; in assay [3], 1%. In addition, the outcome in assay [5], in assay [6], in assay [7] and in assay [8] was inactive.

As for `CC(C)c1ccc(Nc2nc(NCCc3cnc[nH]3)nc(NCc3ccccc3)n2)cc1`, the growth inhibition was 2% in assay [1] and 98% (active) in assay [4]. Besides, the inhibition in assay [2] is 1%; in assay [3], -2%. Besides, the result in assay [5], in assay [6], in assay [7] and in assay [8] was inactive.

In the case of `COc1ccc(C2CCN(CCCCNC(=O)c3ccc(NC(=O)c4ccc(Cl)cc4)cc3)CC2)cc1Cl`, the growth inhibition in assay [1] is 75% (active); in assay [4], 97% (active). For the same compound, the results for the inhibition in assay [2] and in assay [3] were 28% and 4%, respectively. In addition, the result in assay [5], in assay [6], in assay [7] and in assay [8] was inactive.

Consider `CC(=O)Nc1ccc(NC(=O)c2cc(-c3ccc(C)cc3O)n[nH]2)cc1`, for which the growth inhibition in assay [1] is 78% (active); in assay [4], 101% (active). In addition, the inhibition is -3% in assay [2] and -6% in assay [3]. Besides, the result in assay [5], in assay [6], in assay [7] and in assay [8] was inactive.

The record behind these values is PubChem BioAssay.
